Source: PubChem BioAssay (Tox21)
Values joined by “and” are separate entries in the source; they are usually repeats but may differ in a detail not shown here. Identical values can stand only once. Records with an inconclusive call do not appear. Entries that show only a call come without a potency. The source holds several records for some structures; these can differ, active in one and inactive in another. Active and inactive are the calls of the source. Unless noted, calls come from the whole dose curve; as a rule, active = well fitted curve in the direction sought with a large enough effect in the repeat runs; inconclusive = weak or mixed curves; inactive = no such curve, though single readings can be large; an effect the other way counts as inactive or inconclusive.

Assays:
[1] = Caspase-3/7 induction in HepG2 cells by small molecules, qHTS assay (AID 1346978); note: nearly all actives have a fitted effect of over 15% in size; note: potency is the fitted concentration of half-maximal effect
Summary of the method: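 Wild-type HepG2 cells (2,000/well) were settled 5 h at 37 C, 5% CO2, then exposed to compounds in DMSO for 17 h. Caspase-3/7 activity was read by luminescence 30 min after adding Caspase-Glo 3/7 reagent at room temperature.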

[2] = Caspase-3/7 induction in CHO-K1 cells by small molecules, qHTS cell viability counter screen (AID 1346979); note: nearly all actives have a fitted effect of over 35% in size; note: potency is the fitted concentration of half-maximal effect
Summary of the method: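 In the same wells as the caspase read, viability of compound-treated wild-type CHO-K1 cells was assessed using CellTiter-Fluor, added after 16hr at 37C and measured by fluorescence following 1hr further incubation.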

[3] = Caspase-3/7 induction in CHO-K1 cells by small molecules, qHTS assay (AID 1346980); note: nearly all actives have a fitted effect of over 15% in size
Summary of the method: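 Wild-type cells were seeded at 1,500 per well and settled 5 hr at 37 C, 5% CO2, then exposed to DMSO-dissolved compounds for 17 hr. Caspase-Glo 3/7 reagent was added, and luminescence was read after 30min at room temperature.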

[4] = target: Nuclear receptor subfamily 1 group I member 2 (Homo sapiens) (UniProt O75469); experiment: Human pregnane X receptor (PXR) small molecule agonists, qHTS assay (AID 1346982); note: nearly all actives have a fitted effect of over 35% in size; note: potency is the fitted concentration of half-maximal effect
Summary of the method: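 We seeded PXR-Luc HepG2 cells in assay medium containing 5% charcoal-stripped FBS, added compounds 5 hr later, incubated 24 hr, and read luminescence with ONE-Glo reagent.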

[5] = target: Acetylcholinesterase (Homo sapiens) (UniProt P22303); experiment: Acetylcholinesterase (AChE) small molecule antagonists: colormetric cell-based qHTS assay (AID 1347395; calls by dose curve; note: nearly all actives have a fitted effect of over 30% in size; note: potency is the fitted concentration of half-maximal effect)
Summary of the method: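 Endogenous AChE of human neuroblastoma SH-SY5Y cells was measured with an Ellman-type DTNB/acetylthiocholine mix. Compound pretreatment lasted 30 min at 37 C; substrate reaction ran 90 min at 37 C.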

[6] = target: Acetylcholinesterase (Homo sapiens) (UniProt P22303); experiment: Acetylcholinesterase (AChE) small molecule antagonists: enzyme-based qHTS assay (AID 1347397; calls by dose curve; note: nearly all actives have a fitted effect of over 55% in size; note: potency is the fitted concentration of half-maximal effect); settings: Potency: AChE enzyme activity inhibition
Summary of the method: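 Recombinant human AChE, dispensed at 50 mU/mL, was preincubated with Tox21 10K compounds or DMSO vehicle for 30 min at room temperature. DTNB plus acetylthiocholine was then added, and thiocholine was measured colorimetrically after a further 10 min.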

[7] = target: Acetylcholinesterase (Homo sapiens) (UniProt P22303); experiment: Acetylcholinesterase (AChE) small molecule antagonists: fluorescence cell-based qHTS assay (AID 1347398; calls by dose curve; note: nearly all actives have a fitted effect of over 50% in size; note: potency is the fitted concentration of half-maximal effect); settings: Potency: AChE activity
Summary of the method: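 Human SH-SY5Y cells were plated overnight at 37 C, exposed to compound for 30 min at 37 C, 5% CO2, then given acetylthiocholine plus Thiolite Green for 40 min at room temperature; thiocholine fluorescence (Ex/Em 490/520 nm) reports endogenous AChE activity.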

[8] = target: Acetylcholinesterase (Homo sapiens) (UniProt P22303); experiment: Acetylcholinesterase (AChE) small molecule antagonists: enzyme-based qHTS assay with human liver microsomes (AID 1347399; calls by dose curve; note: nearly all actives have a fitted effect of over 60% in size; note: potency is the fitted concentration of half-maximal effect); settings: Potency: qHTS inhibition
Summary of the method: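 Recombinant human AChE (50 mU/mL in the enzyme mix) and human liver microsomes (0.25 mg/mL final) were preincubated with compound and NADPH (0.25 mg/mL final) for 30 min at 37 C. Acetylthiocholine/DTNB was then added; thiocholine was read colorimetrically after 10 min at room temperature.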

[9] = target: Cytochrome P450 2D6 (Homo sapiens) (UniProt P10635); experiment: Cytochrome P450 Family 2 Subfamily D Member 6 (CYP2D6) small molecule antagonists: luciferase reporter qHTS assay (AID 1671196); note: nearly all actives have a fitted effect of over 50% in size; note: potency is the fitted concentration of half-maximal effect; for activity change, negative = inhibition: series mostly up to about 120 µM
Summary of the method: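 Luminescence (RLU), read 20 min after detection reagent, indicated CYP2D6 conversion of proluciferin to luciferin during a 1 h NADPH-dependent reaction at room temperature.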

[10] = target: Cytochrome P450 2C19 (Homo sapiens) (UniProt P33261); experiment: Cytochrome P450 Family 2 Subfamily C Member 19 (CYP2C19) small molecule antagonists: luciferase reporter qHTS assay (AID 1671197); note: nearly all actives have a fitted effect of over 65% in size; note: potency is the fitted concentration of half-maximal effect; for activity change, negative = inhibition: series mostly up to about 120 µM
Summary of the method: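 Light output is proportional to CYP2C19 activity: proluciferin substrate is converted to luciferin, then detected by a luciferin detection reagent that also stops the 1 h, 37C NADPH-driven reaction. Ketoconazole serves as positive control.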

[11] = target: Voltage-gated inwardly rectifying potassium channel KCNH2 (Homo sapiens) (UniProt Q12809); experiment: Human Ether-a-go-go-Related Gene (hERG) channel small molecule antagonists: fluorescence cell-based qHTS assay (AID 1671200); note: nearly all actives have a fitted effect of over 50% in size; note: potency is the fitted concentration of half-maximal effect;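 for activity change, negative = inhibition: hERG-expressing U2OS cells given a thallium stimulus after FluxOR II dye loading; series mostly up to about 77 µM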
Summary of the method: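 Quantitative HTS in hERG-U2OS cells: thallium entry through the channel reports activity, read as continuous 480/540 nm fluorescence over 2 min after stimulus addition.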

[12] = target: Cytochrome P450 2C9 (Homo sapiens) (UniProt P11712); experiment: Cytochrome P450 Family 2 Subfamily C Member 9 (CYP2C9) small molecule antagonists: luciferase reporter qHTS assay (AID 1671198); note: nearly all actives have a fitted effect of over 50% in size; note: potency is the fitted concentration of half-maximal effect; for activity change, negative = inhibition: series mostly up to about 120 µM
Summary of the method: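 CYP2C9 activity was measured with a P450-Glo proluciferin substrate. Enzyme–substrate mix was held with compound for 10 min at room temperature, then NADPH regeneration solution was added for 1 h at 37C. Luciferin product was read as luminescence.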

[13] = target: Cytochrome P450 1A2 (Homo sapiens) (UniProt P05177); experiment: Cytochrome P450 Family 1 Subfamily A Member 2 (CYP1A2) small molecule antagonists: luciferase reporter qHTS assay (AID 1671199); note: nearly all actives have a fitted effect of over 50% in size; note: potency is the fitted concentration of half-maximal effect; for activity change, negative = inhibition: series mostly up to about 120 µM
Summary of the method: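 CYP1A2 turnover of a luminogenic substrate was quantified after 1 h with NADPH regeneration at room temperature. Furafylline served as positive control.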

[14] = target: Cytochrome P450 3A4 (Homo sapiens) (UniProt P08684); experiment: Cytochrome P450 Family 3 Subfamily A Member 4 (CYP3A4) small molecule antagonists: luciferase reporter qHTS assay (AID 1671201); note: nearly all actives have a fitted effect of over 50% in size; note: potency is the fitted concentration of half-maximal effect; for activity change, negative = inhibition: series mostly up to about 120 µM
Summary of the method: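 Inhibition of CYP3A4 is measured as loss of light: the enzyme converts a proluciferin substrate to luciferin, detected luminescently. Reaction ran 1 h at room temperature with NADPH regeneration after a 10 min compound preincubation.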

[15] = Caspase-3/7 induction in HepG2 cells by small molecules, qHTS cell viability counter screen (AID 1346981); note: nearly all actives have a fitted effect of over 30% in size; note: potency is the fitted concentration of half-maximal effect
Summary of the method: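 Multiplexed with the caspase-3/7 assay: HepG2 cells, 16 hr compound treatment, CellTiter-Fluor viability detection by fluorescence.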

Nuclear receptor subfamily 1 group I member 2 (Homo sapiens), sequence (O75469 whole entry, looked up): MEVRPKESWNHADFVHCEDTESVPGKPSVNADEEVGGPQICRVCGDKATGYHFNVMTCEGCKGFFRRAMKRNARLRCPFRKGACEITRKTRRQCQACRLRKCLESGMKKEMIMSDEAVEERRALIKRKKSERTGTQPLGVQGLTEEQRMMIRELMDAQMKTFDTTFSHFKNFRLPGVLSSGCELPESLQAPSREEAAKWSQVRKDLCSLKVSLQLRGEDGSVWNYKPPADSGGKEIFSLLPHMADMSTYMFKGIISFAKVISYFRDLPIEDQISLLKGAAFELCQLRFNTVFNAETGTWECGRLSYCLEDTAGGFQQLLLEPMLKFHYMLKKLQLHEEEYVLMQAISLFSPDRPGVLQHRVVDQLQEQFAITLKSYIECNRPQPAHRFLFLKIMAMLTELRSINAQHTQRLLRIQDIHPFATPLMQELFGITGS
Cytochrome P450 1A2 (Homo sapiens), sequence (P05177 whole entry, looked up): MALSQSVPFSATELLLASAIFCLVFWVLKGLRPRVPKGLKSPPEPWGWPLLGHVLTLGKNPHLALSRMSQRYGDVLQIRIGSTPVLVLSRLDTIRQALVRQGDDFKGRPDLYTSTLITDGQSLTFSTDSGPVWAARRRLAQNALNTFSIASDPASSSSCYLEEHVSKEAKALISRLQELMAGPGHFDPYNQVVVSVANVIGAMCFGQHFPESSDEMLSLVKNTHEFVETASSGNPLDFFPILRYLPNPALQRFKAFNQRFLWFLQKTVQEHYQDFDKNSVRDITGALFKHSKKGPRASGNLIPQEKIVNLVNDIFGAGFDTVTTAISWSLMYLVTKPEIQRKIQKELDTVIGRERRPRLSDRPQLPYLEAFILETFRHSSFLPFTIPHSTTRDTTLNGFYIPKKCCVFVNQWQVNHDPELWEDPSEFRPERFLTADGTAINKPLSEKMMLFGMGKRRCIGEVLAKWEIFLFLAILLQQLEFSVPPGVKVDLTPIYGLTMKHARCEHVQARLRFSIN
Cytochrome P450 2C19 (Homo sapiens), sequence (P33261 whole entry, looked up): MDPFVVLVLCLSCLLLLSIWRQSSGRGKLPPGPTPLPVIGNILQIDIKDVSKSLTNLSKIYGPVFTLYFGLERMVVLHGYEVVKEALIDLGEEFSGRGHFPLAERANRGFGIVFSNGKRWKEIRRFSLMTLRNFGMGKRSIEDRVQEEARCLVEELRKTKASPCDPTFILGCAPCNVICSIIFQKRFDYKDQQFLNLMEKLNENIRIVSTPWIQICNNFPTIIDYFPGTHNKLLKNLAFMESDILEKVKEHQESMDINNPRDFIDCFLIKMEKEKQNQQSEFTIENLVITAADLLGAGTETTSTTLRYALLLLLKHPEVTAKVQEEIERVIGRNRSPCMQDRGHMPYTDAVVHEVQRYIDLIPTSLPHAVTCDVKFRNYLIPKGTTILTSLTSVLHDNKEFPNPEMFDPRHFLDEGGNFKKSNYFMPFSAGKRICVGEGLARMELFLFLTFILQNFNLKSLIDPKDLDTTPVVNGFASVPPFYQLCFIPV
Voltage-gated inwardly rectifying potassium channel KCNH2 (Homo sapiens), sequence (Q12809 whole entry, looked up): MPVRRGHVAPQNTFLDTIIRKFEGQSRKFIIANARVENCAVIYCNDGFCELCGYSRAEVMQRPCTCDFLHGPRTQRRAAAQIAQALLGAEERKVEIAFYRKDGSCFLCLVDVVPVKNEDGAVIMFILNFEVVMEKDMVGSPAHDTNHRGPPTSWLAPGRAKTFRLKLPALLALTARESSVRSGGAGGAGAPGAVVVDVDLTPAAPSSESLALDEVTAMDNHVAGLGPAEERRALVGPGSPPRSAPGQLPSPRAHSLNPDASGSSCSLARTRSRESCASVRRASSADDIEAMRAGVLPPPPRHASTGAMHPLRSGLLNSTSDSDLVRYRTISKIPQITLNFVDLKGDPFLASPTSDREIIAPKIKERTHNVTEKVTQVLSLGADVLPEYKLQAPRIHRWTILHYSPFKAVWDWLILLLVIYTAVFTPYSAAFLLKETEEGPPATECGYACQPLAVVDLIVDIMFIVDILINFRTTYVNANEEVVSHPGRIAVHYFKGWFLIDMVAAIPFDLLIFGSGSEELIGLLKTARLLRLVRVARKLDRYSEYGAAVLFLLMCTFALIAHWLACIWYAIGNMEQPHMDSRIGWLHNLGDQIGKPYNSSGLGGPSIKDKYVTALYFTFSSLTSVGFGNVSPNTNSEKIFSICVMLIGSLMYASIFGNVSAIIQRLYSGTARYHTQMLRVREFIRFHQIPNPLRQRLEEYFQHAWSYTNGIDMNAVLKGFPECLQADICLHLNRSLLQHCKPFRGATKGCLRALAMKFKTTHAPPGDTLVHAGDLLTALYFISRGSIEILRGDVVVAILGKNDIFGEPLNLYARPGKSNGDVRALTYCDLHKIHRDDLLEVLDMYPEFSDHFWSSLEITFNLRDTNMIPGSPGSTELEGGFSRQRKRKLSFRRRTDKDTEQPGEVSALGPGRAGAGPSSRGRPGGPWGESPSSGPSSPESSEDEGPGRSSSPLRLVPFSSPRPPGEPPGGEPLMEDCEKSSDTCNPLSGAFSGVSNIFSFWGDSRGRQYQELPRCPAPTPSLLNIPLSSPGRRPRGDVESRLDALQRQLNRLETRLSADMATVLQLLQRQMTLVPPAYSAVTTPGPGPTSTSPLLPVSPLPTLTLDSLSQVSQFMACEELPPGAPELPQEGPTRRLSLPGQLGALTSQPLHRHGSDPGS
Cytochrome P450 2C9 (Homo sapiens), sequence (P11712 whole entry, looked up): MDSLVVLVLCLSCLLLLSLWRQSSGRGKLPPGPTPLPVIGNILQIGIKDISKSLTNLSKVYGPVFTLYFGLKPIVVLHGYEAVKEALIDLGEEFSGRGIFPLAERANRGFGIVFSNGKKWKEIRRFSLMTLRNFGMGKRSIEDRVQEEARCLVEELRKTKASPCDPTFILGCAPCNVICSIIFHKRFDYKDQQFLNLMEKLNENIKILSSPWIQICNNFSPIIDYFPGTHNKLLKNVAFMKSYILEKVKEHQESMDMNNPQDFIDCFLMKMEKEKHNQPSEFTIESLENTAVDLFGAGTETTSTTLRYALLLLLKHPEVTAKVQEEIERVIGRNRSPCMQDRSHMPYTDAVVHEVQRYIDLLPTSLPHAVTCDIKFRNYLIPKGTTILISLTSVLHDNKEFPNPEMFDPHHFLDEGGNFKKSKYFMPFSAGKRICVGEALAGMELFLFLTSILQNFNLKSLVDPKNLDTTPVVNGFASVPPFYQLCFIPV
Cytochrome P450 2D6 (Homo sapiens), sequence (P10635 whole entry, looked up): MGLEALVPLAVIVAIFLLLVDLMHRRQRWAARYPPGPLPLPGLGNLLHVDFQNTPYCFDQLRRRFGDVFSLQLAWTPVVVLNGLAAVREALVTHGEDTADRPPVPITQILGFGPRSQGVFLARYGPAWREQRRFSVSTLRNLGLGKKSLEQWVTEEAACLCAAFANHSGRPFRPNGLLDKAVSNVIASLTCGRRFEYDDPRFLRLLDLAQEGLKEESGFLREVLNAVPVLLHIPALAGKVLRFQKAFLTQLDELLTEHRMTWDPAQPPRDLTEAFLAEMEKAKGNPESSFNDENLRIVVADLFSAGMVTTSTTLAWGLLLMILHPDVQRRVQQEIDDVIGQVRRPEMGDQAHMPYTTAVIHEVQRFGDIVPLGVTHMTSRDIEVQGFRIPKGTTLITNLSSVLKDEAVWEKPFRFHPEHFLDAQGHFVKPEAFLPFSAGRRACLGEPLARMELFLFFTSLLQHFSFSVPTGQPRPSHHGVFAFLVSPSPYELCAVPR
Acetylcholinesterase (Homo sapiens), sequence (P22303 whole entry, looked up): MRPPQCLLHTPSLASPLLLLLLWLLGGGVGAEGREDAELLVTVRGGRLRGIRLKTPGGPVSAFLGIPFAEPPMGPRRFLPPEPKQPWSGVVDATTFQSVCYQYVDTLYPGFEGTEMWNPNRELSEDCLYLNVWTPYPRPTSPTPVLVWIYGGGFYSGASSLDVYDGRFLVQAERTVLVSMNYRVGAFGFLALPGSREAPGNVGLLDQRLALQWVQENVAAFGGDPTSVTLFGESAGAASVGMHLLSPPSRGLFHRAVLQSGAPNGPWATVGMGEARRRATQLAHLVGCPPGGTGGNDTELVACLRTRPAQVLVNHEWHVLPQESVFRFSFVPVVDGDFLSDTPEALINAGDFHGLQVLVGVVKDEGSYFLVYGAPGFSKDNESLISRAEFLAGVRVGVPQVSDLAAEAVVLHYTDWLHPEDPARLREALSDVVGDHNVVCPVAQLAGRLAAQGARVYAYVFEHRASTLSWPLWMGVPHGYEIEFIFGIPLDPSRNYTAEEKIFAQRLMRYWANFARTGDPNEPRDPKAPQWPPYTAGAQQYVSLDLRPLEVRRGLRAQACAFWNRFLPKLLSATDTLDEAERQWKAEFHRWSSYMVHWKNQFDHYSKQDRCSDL
Cytochrome P450 3A4 (Homo sapiens), sequence (P08684 whole entry, looked up): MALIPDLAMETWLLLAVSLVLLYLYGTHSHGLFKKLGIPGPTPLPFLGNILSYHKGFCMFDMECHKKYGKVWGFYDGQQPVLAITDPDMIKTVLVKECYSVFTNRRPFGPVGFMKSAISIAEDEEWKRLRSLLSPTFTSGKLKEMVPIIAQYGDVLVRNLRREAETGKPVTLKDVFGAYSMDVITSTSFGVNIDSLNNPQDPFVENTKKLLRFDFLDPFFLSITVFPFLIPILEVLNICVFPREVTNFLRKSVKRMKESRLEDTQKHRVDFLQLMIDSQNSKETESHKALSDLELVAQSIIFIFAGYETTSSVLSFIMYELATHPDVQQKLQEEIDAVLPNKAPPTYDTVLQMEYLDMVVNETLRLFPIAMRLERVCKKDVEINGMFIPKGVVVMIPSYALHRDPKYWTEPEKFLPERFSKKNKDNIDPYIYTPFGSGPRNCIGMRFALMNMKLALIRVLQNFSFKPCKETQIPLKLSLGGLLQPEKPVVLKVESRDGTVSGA

Structure (SMILES) | Potency [1] | Potency [2] | Potency [3] | Potency [4] | Potency [5] | Potency [6] | Potency [7] | Potency [8] | Potency [9] | Potency [10] | Potency [11] | Potency [12] | Potency [13] | Potency [14] | Potency [15] | activity change, negative = inhibition [9]
C=CC(Cl)CCl (centres undefined) | inactive | inactive | inactive | inactive | inactive | inactive | inactive | inactive | inactive | 40.7 µM (active) and inactive | inactive | – | – | – | – | –
ClCC(Cl)CCl | inactive | inactive | inactive | inactive | inactive | inactive | inactive | inactive | 28.5 µM (active) and inactive | inactive | inactive | inactive | 44.8 µM (active) | inactive | – | –
CCOP(=S)(OCC)SCn1c(=O)oc2cc(Cl)ccc21 | inactive | 73.6 µM (active) | inactive | 32.9 µM (active) and 34.4 µM (active) | – | inactive | inactive | 8.55 µM (active) and 3.99 µM (active) | 13.5 µM (active) and 25.2 µM (active) | 76.2 nM (active) and 89.4 nM (active) | 23.5 µM (active) | 1.08 µM (active) and 1.12 µM (active) | 2.7 µM (active) and 3.99 µM (active) | – | inactive | –
Nc1ccc([N+](=O)[O-])cc1N | inactive | 6.11 µM (active) and 30.6 µM (active) | inactive | 8.63 µM (active) | inactive | inactive | inactive | inactive | inactive and 71 µM (active) | 25.2 µM (active) | inactive | 39.9 µM (active) and 63.3 µM (active) | 35.6 µM (active) and 31.7 µM (active) | 35.6 µM (active) and inactive | – | –
COc1ccc(C=O)cc1OC | inactive | inactive | inactive | inactive | inactive | inactive | inactive | inactive | inactive | 9.04 µM (active) and 71 µM (active) | inactive | inactive | 32.1 µM (active) and 31.7 µM (active) | inactive | – | –
CCN(CC)C(=O)C(C)Oc1cccc2ccccc12 (centres undefined) | inactive | – | inactive | 7.76 µM (active) and 864 nM (active) | inactive | inactive | inactive | inactive | inactive | 1.01 µM (active) and 633 nM (active) | inactive | 11.4 µM (active) and 35.6 µM (active) | 14.3 µM (active) and 28.3 µM (active) | 6.33 µM (active) | inactive | –
Cc1cccc(N=Nc2ccc(N(C)C)cc2)c1 | 7.83 µM (active) and 2.43 µM (active) | 62.2 µM (active) and 43.3 µM (active) | – | 221 nM (active) and 3.06 µM (active) | inactive | inactive | inactive | inactive | inactive | 10.2 µM (active) and 17.8 µM (active) | inactive | – | 2.28 µM (active) and 3.56 µM (active) | inactive | 27.8 µM (active) and 8.63 µM (active) | –
C=CC(=O)OCC(CC)(COC(=O)C=C)COC(=O)C=C | 25 µM (active) and 24.3 µM (active) | 4.99 µM (active) and 4.86 µM (active) | – | inactive | inactive | inactive | inactive | inactive | 65 µM (active) and 63.3 µM (active) | 16.3 µM (active) and 15.9 µM (active) | inactive | 13 µM (active) and 28.3 µM (active) | 39.9 µM (active) | 818 nM (active) and 2.52 µM (active) | – | –
CC(C)CON=O | inactive | inactive | – | inactive | inactive | inactive | inactive | inactive | – | inactive | inactive | inactive | – | inactive | inactive | 2.15% [at 23.6 µM] (inactive)
COP(=S)(OC)SCn1nnc2ccccc2c1=O | inactive | – | – | 53.4 µM (active) | – | – | – | inactive | 55.3 µM (active) and 39.9 µM (active) | 1.1 µM (active) and 894 nM (active) | inactive | 5.53 µM (active) and 3.99 µM (active) | 27.7 µM (active) and 28.3 µM (active) | 7.81 µM (active) and 11.2 µM (active) | inactive | –
CNC(=O)Oc1cccc2c1OC(C)(C)C2 | inactive | inactive | – | inactive | 726 nM (active) and 89.4 nM (active) | 726 nM (active) and 200 nM (active) | 289 nM (active) and 126 nM (active) | 5.14 µM (active) and 1.59 µM (active) | inactive | 72.5 µM (active) | inactive | – | – | – | – | –
COP(=O)(NC(C)=O)SC (centres undefined) | inactive | 48.6 µM (active) and inactive | – | inactive | inactive | inactive | inactive | inactive | inactive | 71.1 µM (active) and inactive | inactive | inactive | – | – | – | –
CC(O)CN(CC(C)O)CC(C)O (centres undefined) | inactive | inactive | – | inactive | inactive | inactive | inactive | inactive | inactive | inactive | inactive | inactive | inactive | inactive | inactive | –
CCCCSP(=O)(SCCCC)SCCCC | inactive | inactive | – | 23.8 µM (active) | – | inactive | – | 5.51 µM (active) and 5.03 µM (active) | – | 7.78 µM (active) and 2.52 µM (active) | inactive | 8.73 µM (active) and 3.17 µM (active) | 21.9 µM (active) and 12.6 µM (active) | – | inactive | –
